Experimental data reported in PubChem BioAssay (Tox21).
Results filed as inconclusive are left out. Active and inactive are the calls of the source. Calls come from the whole dose curve; as a rule, active = well fitted activation curve with a large enough effect in the repeat runs; inconclusive = weak or mixed curves; inactive = no such curve, though single readings can be large or run the other way. Positions of bridges follow the written chain, without caps; N, C: chain ends. Non-standard residues stand in square brackets, D forms with d. Residues, ends and D or L forms follow the SMILES beside them. *: point of attachment. X1 = CC[C@@H](C)[C@@H](N)C1=N[C@H](C(=O)*)CS1; d(aIle) = CC[C@H](C)[C@@H](N)C(=O)O; dOrn = NCCC[C@@H](N)C(=O)O

target: Nuclear receptor subfamily 1 group I member 2 (Homo sapiens) (UniProt O75469); test: CYP3A4 induction through human pregnane X receptor (PXR) by small molecules, qHTS assay (AID 1346984); conditions: DPX-2 HepG2 PXR, CYP3A4-luciferin luminescence, 24 h; series mostly up to 46.1 µM; activation: at the top concentration; note: nearly all actives have a fitted effect of over 40% in size
Procedure, shortened: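 HepG2-derived DPX-2 line carrying PXR plus a CYP3A4-promoter luciferase reporter; cells plated 5 hr, compound-exposed 24 hr at 37C. CYP3A4 activity probed with 3uM (final) Luciferin-IPA for 3hr, then luciferase read after One-Glo.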
% is set by controls: 0 for no effect and ±100 for the full control effect; potency is the fitted concentration of half-maximal effect.

| Structure (SMILES) | activation | Potency |
| --- | --- | --- |
| CC(C)c1ncc([N+](=O)[O-])n1C | -11.2% (inactive) |  |
| CCOC(=O)Cc1ccc(-c2ccccc2)cc1 | -2.3% (inactive) |  |
| Cc1cn([C@H]2C[C@H](O)[C@@H](CO)O2)c(=O)[nH]c1=O | -1.87% (inactive) |  |
| CO/N=C(\C(=O)N[C@@H]1C(=O)N2C(C(=O)O)=C(CSc3nc(C)c(CC(=O)O)s3)CS[C@H]12)c1csc(N)n1 | -0.378% (inactive) |  |
| CC(C)[C@H](NC(=O)[C@H](CC(=O)O)NC(=O)[C@H](CCCCN)NC(=O)[C@@H](N)CCCN=C(N)N)C(=O)N[C@@H](Cc1ccc(O)cc1)C(=O)O (H-RKDVY-OH) | 4.76% (inactive) |  |
| OCl | -1.26% (inactive) |  |
| CC(=O)Nc1ccc(OC(C)=O)cc1 | -5.05% (inactive) |  |
| CN1C(C(=O)Nc2ccccn2)C(=O)c2sc(Cl)cc2S1(=O)=O (stereo not given) | 2.01% (inactive) |  |
| CO[C@H]1C[C@@H]2CC[C@@H](C)[C@@](O)(O2)C(=O)C(=O)N2CCCC[C@H]2C(=O)O[C@H]([C@H](C)C[C@@H]2CC[C@@H](O)[C@H](OC)C2)CC(=O)[C@H](C)C=C(C)[C@@H](O)[C@@H](OC)C(=O)[C@H](C)C[C@H](C)/C=C/C=CC=C1C |  | inactive |
| Cc1c(N)nc([C@H](CC(N)=O)NC[C@H](N)C(N)=O)nc1C(=O)N[C@H](C(=O)N[C@H](C)[C@@H](O)[C@H](C)C(=O)N[C@H](C(=O)NCCc1nc(-c2nc(C(=O)NCCCCN=C(N)N)cs2)cs1)[C@@H](C)O)[C@@H](O[C@@H]1O[C@@H](CO)[C@@H](O)[C@H](O)[C@@H]1O[C@H]1O[C@H](CO)[C@@H](O)[C@H](OC(N)=O)[C@@H]1O)c1cnc[nH]1 | -4.65% (inactive) |  |
| O=C1[O][Bi][O]c2ccccc21 | -6.82% (inactive) |  |
| CCN(CC)CC#CCOC(=O)C(O)(c1ccccc1)C1CCCCC1 (stereo not given) |  | 8.91 µM (active) |
| CCC1OC(=O)C[C@@H](O)[C@H](C)[C@@H](O[C@@H]2O[C@H](C)C[C@H](N(C)C)[C@H]2O)[C@@H](CC=O)C[C@@H](C)C(=O)/C=C/[C@]2(C)OC2C1C (stereo not given in full) | -0.278% (inactive) |  |
| NC(N)=NCc1cccc(I)c1 | -9.85% (inactive) |  |
| C[S+](CC[C@H](N)C(=O)O)C[C@H]1O[C@@H](n2cnc3c(N)ncnc32)[C@H](O)[C@@H]1O (stereo not given in full) |  | inactive |
| C[C@@H]1O[C@@H](OC[C@H]2O[C@@H](Oc3c(-c4ccc(OCCO)c(OCCO)c4)oc4cc(OCCO)cc(O)c4c3=O)[C@H](O)[C@@H](O)[C@@H]2O)[C@H](O)[C@H](O)[C@H]1O | 1.22% (inactive) |  |
| CC[C@@H](C)[C@@H](N)C1=N[C@H](C(=O)N[C@@H](CC(C)C)C(=O)N[C@@H](CCC(=O)O)C(=O)N[C@@H](C(=O)N[C@@H]2CCCCNC(=O)[C@@H](CC(N)=O)NC(=O)[C@@H](CC(=O)O)NC(=O)[C@@H](Cc3cnc[nH]3)NC(=O)[C@@H](Cc3ccccc3)NC(=O)[C@@H]([C@H](C)CC)NC(=O)[C@@H](CCCN)NC2=O)[C@@H](C)CC)CS1 (X1-LE[d(aIle)][dK][dOrn][dI][dF][dH][dD][dN]; lactam 4-C) | -6.99% [at 20.6 µM] (inactive) |  |
| Cc1cc(CC(C)CC(C)(C)C)n(O)c(=O)c1 (stereo not given) (tested in a mixture with another compound) | -12.7% (inactive) |  |
| NC[C@@H]1CC[C@@H](N)[C@@H](O[C@H]2[C@H](O)[C@@H](O[C@H]3O[C@H](CO)[C@@H](O)[C@H](N)[C@H]3O)[C@H](N)C[C@@H]2N)O1 | 2.77% (inactive) |  |
| Nc1nc(/C(=C/CC(=O)O)C(=O)N[C@@H]2C(=O)N3C(C(=O)O)=CCS[C@H]23)cs1 | -2.99% (inactive) |  |
| CO/N=C(\C(=O)N[C@@H]1C(=O)N2C(C(=O)O)=C(COC(C)=O)CS[C@H]12)c1csc(N)n1 (stereo in doubt) | -2.38% (inactive) |  |
| CO/N=C(\C(=O)N[C@@H]1C(=O)N2C(C(=O)O)=C(CSc3cnns3)CS[C@H]12)c1csc(N)n1 | -5.52% (inactive) |  |
| NCC[C@H](O)C(=O)N[C@@H]1C[C@H](N)[C@@H](O[C@H]2O[C@H](CN)CC[C@H]2N)[C@H](O)[C@H]1O[C@H]1O[C@H](CO)[C@@H](O)[C@H](N)[C@H]1O | -1.35% (inactive) |  |
| COC1[C@@H](O[C@@H]2O[C@H](C)[C@@H](O[C@H]3C[C@@](C)(O)[C@H](OC(=O)CC(C)C)[C@H](C)O3)[C@H](N(C)C)[C@H]2O)[C@@H](CC=O)C[C@@H](C)[C@@H](O)/C=C/C=C/C[C@@H](C)OC(=O)C[C@H]1OC(C)=O (stereo not given in full) | -8.24% [at 20.6 µM] (inactive) |  |
| NC(=O)[C@@H]1C[C@]2(NC(=O)NC2=O)c2cc(F)ccc2O1 | 3.98% (inactive) |  |
| C[C@@H]1C[C@H]2[C@@H]3C[C@H](F)C4=CC(=O)C=C[C@]4(C)[C@@]3(Cl)[C@@H](O)C[C@]2(C)[C@H]1C(=O)COC(=O)C(C)(C)C | 3.46% (inactive) |  |
| COc1ccc(/C=N/NC(=O)c2ccncc2)c(C(=O)O)c1OC | -27.8% (inactive) |  |
| O=C(O)c1ccc(NC2OC[C@@H](O)[C@H](O)[C@H]2O)cc1 (stereo not given in full) | -1.15% (inactive) |  |
| CC(C)(C)C(=O)OCC(=O)[C@H]1CC[C@H]2[C@@H]3CCC4=CC(=O)CC[C@]4(C)[C@H]3CC[C@]12C | -2.86% (inactive) |  |
| NC(=O)CC[C@@H]1NC(=O)[C@H](Cc2ccccc2)NC(=O)[C@H](Cc2ccc(O)cc2)NC(=O)[C@@H](N)CSSC[C@@H](C(=O)N2CCC[C@H]2C(=O)N[C@@H](CCCN=C(N)N)C(=O)NCC(N)=O)NC(=O)[C@H](CC(N)=O)NC1=O | 2.29% (inactive) |  |
